Compound activity deposited in PubChem BioAssay by National Center for Advancing Translational Sciences (NCATS).
TGFb SMAD3 inh: inhibitors of TGF-b signaling; HepG2 CAGA-GFP TGF-b/SMAD3 reporter, GFP fluorescence, 18 h; TGF-beta stimulated, 500 pg/mL final; Potency, µM (series often up to 46.1 µM), hits mostly inhibitors; actives 1.2% (n = 410,000); AID 588855; also: nearly all actives have a fitted effect of over 65% in size
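Read-out: total well GFP (ex488/em500-530) summed from mean per-cell fluorescence. Cells: HEPG2 CAGA-GFP, 1% FBS DMEM, 18 h at 37 degrees C with 500 pg/mL final TGF-beta. Unstimulated wells served as the full-inhibition control; stimulated DMSO wells = 0%.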
DT40 TDP1 CPT: growth inhibition of DT40 Tdp1-/-;hTDP1 cells with camptothecin (screen for TDP1 inhibitors) | chicken DT40 Tdp1-/-;hTDP1 cells + 20 nM CPT, ATP luminescence, 48 h | Potency, µM (doses to about 46.2 µM), actives largely listed as inhibitors | actives 12% (n = 420,000) | AID 686979; also: nearly all actives have a fitted effect of over 55% in size
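Chicken DT40 Tdp1-/- cells complemented with human TDP1, 400 cells/well, exposed to compounds plus 20 nM camptothecin for at least 48 h at 37 C; viability read as ATP content by CellTiter-Glo luminescence.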
TDP1 cell noCPT: qHTS for Inhibitors of human tyrosyl-DNA phosphodiesterase 1 (TDP1): qHTS in cells in absence of CPT | DT40 Tdp1-/- hTDP1 cells, no CPT, ATP luminescence, 48 h | actives 15% (n = 420,000) | Potency, µM (highest dose often 46.2 µM), usual class: inhibitors; also: nearly all actives have a fitted effect of over 55% in size
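Luminescent ATP content (CellTiter-Glo) served as the growth readout. Knockout chicken DT40 cells expressing human TDP1 were exposed to compounds without camptothecin for a minimum 48 hr at 37 °C.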
TDP1 block: TDP1 (human) enzyme inhibition. Q9NUW8. recombinant TDP1, AlphaScreen DNA substrate cleavage. Potency, µM (highest dose often 130 µM), actives largely listed as inhibitors. actives 0.28% (n = 350,000). AID 485290; also: nearly all actives have a fitted effect of over 40% in size
Target sequence (Q9NUW8 whole entry, looked up): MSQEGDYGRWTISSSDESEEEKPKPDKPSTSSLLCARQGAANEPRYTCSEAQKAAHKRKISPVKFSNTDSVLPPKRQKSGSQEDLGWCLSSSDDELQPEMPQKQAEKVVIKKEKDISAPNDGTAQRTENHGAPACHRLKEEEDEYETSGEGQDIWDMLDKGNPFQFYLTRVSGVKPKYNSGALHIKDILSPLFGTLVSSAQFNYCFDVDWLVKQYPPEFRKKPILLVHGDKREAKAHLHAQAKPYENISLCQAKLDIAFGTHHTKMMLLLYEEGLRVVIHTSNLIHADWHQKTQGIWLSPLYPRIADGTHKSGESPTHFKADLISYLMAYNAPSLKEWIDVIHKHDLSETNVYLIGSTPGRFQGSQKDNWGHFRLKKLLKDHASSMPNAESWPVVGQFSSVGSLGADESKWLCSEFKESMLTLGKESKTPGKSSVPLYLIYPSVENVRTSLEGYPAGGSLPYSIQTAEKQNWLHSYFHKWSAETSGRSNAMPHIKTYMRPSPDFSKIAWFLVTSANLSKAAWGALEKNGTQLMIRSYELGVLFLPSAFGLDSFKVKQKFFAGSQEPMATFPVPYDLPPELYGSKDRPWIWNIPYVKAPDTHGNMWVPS
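Here, a 5' biotin and 3' phosphotyrosine-FITC DNA oligonucleotide reports Tdp1 activity: intact substrate bridges AlphaScreen beads, while cleavage leaves a 3' phosphate and drops signal. All incubations at room temperature.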
HepG2 tox: HepG2 cytotoxicity, counter-screen for TGF-b inhibitors. HepG2 CAGA-GFP viability, ATP luminescence, 18 h. Potency, µM (top dose mostly 46.1 µM), most hits filed as cytotoxic. actives 0.76% (n = 410,000)
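HepG2 CAGA-GFP cells (1000/well, DMEM with 1% FBS) received compound, then TGF-beta at 500 pg/mL final, and were incubated 18 hours at 37 degrees C. Viability was read by CellTiter-Glo luminescence. Media-only wells were set as complete cell-killing and DMSO as no toxicity.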
IL1B secr inh: blocks inflammasome-driven IL-1 beta release | THP-1 LPS/ATP IL-1B secretion, AlphaLISA, 16 h; active compounds read low | activity change, % at 57.5 µM | actives 4.7% (n = 360,000) | AID 743279; in the data active = activity change below about -50%; inconclusive = mostly about -30% to -49%
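THP-1 cells pretreated 1 hr with compounds (up to 57.5 uM final), then stimulated with LPS (250 ng/mL final) plus ATP (1.25 mM final); secreted IL-1B measured by AlphaLISA after 16 hr, decreased signal indicating inhibition.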
A number is an active result; [ ] = another dose, or the depositor's remark. An excerpt weighted towards active compounds, which were near 19% of everything screened. Unless noted, calls follow the shape of the dose curve; as a rule, active = well fitted curve in the direction sought with a large enough effect; inconclusive = small, poorly fitted or top-dose-only effect, or another doubt; inactive = no such curve, though single readings can be large; an effect the other way counts as inactive or inconclusive.

For O=C(Nc1ccccc1)Nc1ccc(Cl)c([N+](=O)[O-])c1 the results were TGFb SMAD3 inh inactive, DT40 TDP1 CPT inactive, TDP1 cell noCPT inactive, TDP1 block inactive, HepG2 tox inactive and IL1B secr inh inactive.
CCCc1cc2c(=O)c(-c3ccc4c(c3)OCCO4)c(C)oc2cc1OS(C)(=O)=O was read as TGFb SMAD3 inh inactive, DT40 TDP1 CPT 18µM, TDP1 cell noCPT 23µM, TDP1 block inactive, HepG2 tox inactive and IL1B secr inh inactive.
For CS(=O)(=O)c1nc(S(=O)(=O)c2ccc(Cl)cc2)c(N2CCCCC2)s1 the results were TGFb SMAD3 inh inactive, DT40 TDP1 CPT inconclusive, TDP1 cell noCPT inactive, TDP1 block inactive, HepG2 tox inactive and IL1B secr inh -63.
For CC(=O)c1ccc(-c2cccs2)s1 the results were TGFb SMAD3 inh 10µM, DT40 TDP1 CPT inactive, TDP1 cell noCPT inactive, TDP1 block inactive, HepG2 tox inactive and IL1B secr inh inactive.
For Cc1ccc2oc(C(=O)Nc3cc(C)on3)c(C)c2c1 the results were TGFb SMAD3 inh inactive, DT40 TDP1 CPT inactive, TDP1 cell noCPT 5.8µM, TDP1 block inactive, HepG2 tox inactive and IL1B secr inh inactive.
`Cn1nc(C(=O)Nc2ccc3c(c2)OCCO3)c2ccccc2c1=O` gave TGFb SMAD3 inh inactive, DT40 TDP1 CPT inactive, TDP1 cell noCPT inactive, TDP1 block inactive, HepG2 tox inactive and IL1B secr inh inconclusive.
For Cc1cccc(N2CCn3c2nc2c3c(=O)n(C/C=C/c3ccccc3)c(=O)n2C)c1 the results were TGFb SMAD3 inh inactive, DT40 TDP1 CPT inactive, TDP1 cell noCPT inactive, TDP1 block inactive and HepG2 tox inactive.
`Cc1oc2ccc(O)cc2c1C(=O)c1ccc([N+](=O)[O-])cc1` gave TGFb SMAD3 inh inactive, DT40 TDP1 CPT 20.6µM, TDP1 cell noCPT 13µM, TDP1 block inactive, HepG2 tox inactive and IL1B secr inh inconclusive.
Screening CSc1ccc(/C=C/C(=O)N2CCN(c3ccccn3)CC2)cc1 returned TGFb SMAD3 inh inactive, DT40 TDP1 CPT inactive, TDP1 cell noCPT inactive, TDP1 block inactive, HepG2 tox inactive and IL1B secr inh inactive.
For CCOC(=O)CCCCC(=O)c1[nH]c(=O)[nH]c1CSc1nc2ccccc2[nH]1 the results were TGFb SMAD3 inh inactive, DT40 TDP1 CPT inactive, TDP1 cell noCPT inactive, TDP1 block inactive, HepG2 tox inactive and IL1B secr inh -91.
`COc1cccc2cc(S(=O)(=O)c3ccc(F)c(C)c3)c(=O)oc12` gave TGFb SMAD3 inh inconclusive, DT40 TDP1 CPT inactive, TDP1 cell noCPT inactive, TDP1 block inactive and HepG2 tox inactive.
`CCc1ccc(CN(C)Cc2nc(Cc3ccc(OC)c(OC)c3)no2)nc1` gave TGFb SMAD3 inh inactive, DT40 TDP1 CPT 16µM, TDP1 cell noCPT inconclusive, HepG2 tox inactive and IL1B secr inh inactive.
For c1ccc2c(c1)C1=NCCN1c1ccccc1-2 the results were TGFb SMAD3 inh 10µM, DT40 TDP1 CPT 2.91µM, TDP1 cell noCPT 2.31µM, HepG2 tox inactive and IL1B secr inh -105.4.
COc1ccc(N2CCN(CCCn3c(=S)[nH]c4ccccc4c3=O)CC2)cc1 was read as TGFb SMAD3 inh inactive, DT40 TDP1 CPT inconclusive, TDP1 cell noCPT inconclusive, HepG2 tox inactive and IL1B secr inh inactive.
`O=C(NCC(c1ccc(F)cc1)N1CCOCC1)c1ccc(C(=O)c2ccccc2)cc1` (configuration not stated) gave TGFb SMAD3 inh inactive, DT40 TDP1 CPT inconclusive, TDP1 cell noCPT 21µM, TDP1 block inactive, HepG2 tox inactive and IL1B secr inh inactive.
`CC1CCN(c2oc(-c3cccs3)nc2S(=O)(=O)c2ccc(Cl)cc2)CC1` gave TGFb SMAD3 inh inconclusive, DT40 TDP1 CPT inconclusive, TDP1 cell noCPT 13µM, TDP1 block inactive and HepG2 tox inactive.
`COc1cc(OC)cc(-c2nnc(NC(=O)CCS(=O)(=O)c3ccc(F)cc3)o2)c1` gave TGFb SMAD3 inh inconclusive, DT40 TDP1 CPT inconclusive, TDP1 cell noCPT inconclusive, TDP1 block inactive, HepG2 tox inactive and IL1B secr inh -66.
`CCN(CC)c1ccc(/C=C2\CCC(/C=C(\C#N)C(=O)Nc3ccccc3F)=C2N2CCOCC2)cc1` gave TGFb SMAD3 inh inactive, DT40 TDP1 CPT 6.5µM, TDP1 cell noCPT 2.3µM, TDP1 block inactive, HepG2 tox inactive and IL1B secr inh inactive.
Screening CC/C(O)=C1\C(=O)CC(c2ccccc2)CC1=NCCc1c(C)[nH]c2ccc(C)cc12 (configuration not stated) returned TGFb SMAD3 inh inactive, DT40 TDP1 CPT inconclusive, TDP1 cell noCPT 23µM, TDP1 block inactive, HepG2 tox inactive and IL1B secr inh inactive.
Screening O=C(/C=C/c1ccc(Cl)cc1)Nc1ccc(N2CCCCC2)cc1 returned TGFb SMAD3 inh inactive, DT40 TDP1 CPT inactive, TDP1 cell noCPT inactive, TDP1 block inactive, HepG2 tox inactive and IL1B secr inh inactive.
`COc1cccc(CNC(=O)CN2C(=O)c3ccccc3S2(=O)=O)c1` gave TGFb SMAD3 inh inactive, DT40 TDP1 CPT inactive, TDP1 cell noCPT inactive, TDP1 block inactive, HepG2 tox inactive and IL1B secr inh inactive.
For COc1ccc(CCNC(=O)Cn2c(=O)nc(-c3ccccc3F)c3cc(Cl)ccc32)cc1OC the results were TGFb SMAD3 inh inactive, DT40 TDP1 CPT inactive, TDP1 cell noCPT inactive, TDP1 block inactive and HepG2 tox inactive.
For Cc1ccc(Cn2c(=O)c3cccnc3n(Cc3ccc(C)cc3)c2=O)cc1 the results were TGFb SMAD3 inh inactive, DT40 TDP1 CPT inactive, TDP1 cell noCPT inactive, TDP1 block inactive and HepG2 tox inactive.
`Cc1ccc(-c2nc(CS(=O)(=O)CC(=O)Nc3ccc(Br)cc3F)c(C)o2)cc1` gave TGFb SMAD3 inh inactive, DT40 TDP1 CPT inconclusive, TDP1 cell noCPT inconclusive, TDP1 block inactive and HepG2 tox inactive.
COc1ccc(NC(=O)C2CCC2)cc1S(=O)(=O)N1CCOCC1 was read as TGFb SMAD3 inh inactive, DT40 TDP1 CPT inactive, TDP1 cell noCPT inactive, TDP1 block inactive, HepG2 tox inactive and IL1B secr inh inactive.
COc1ccc(CN2CCN(CCc3ccccc3)C(CCO)C2)c(Cl)c1OC (configuration not stated) was read as TGFb SMAD3 inh inactive, DT40 TDP1 CPT inconclusive, TDP1 cell noCPT inconclusive, HepG2 tox inactive and IL1B secr inh inactive.
Screening CCOC(=O)Cc1csc(NS(=O)(=O)c2ccc(C(F)(F)F)cc2)n1 returned TGFb SMAD3 inh inactive, DT40 TDP1 CPT inactive, TDP1 cell noCPT inactive, TDP1 block inactive, HepG2 tox inactive and IL1B secr inh inactive.
